Assay outcomes: PubChem BioAssay, Sanford-Burnham Center for Chemical Genomics
This is a sample that favours compounds with a hit; in the whole collection about 31% have one here.
CYP2C19 inh = human CYP2C19 inhibition; inhibition, % at 5 µM; P33261; AID 778; CYP2C19 Supersomes, luciferin-H EGE luminescence, 30 min; hit rate 21% among 96,000;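 active = CYP2C19 inhibition above a set limit at 5 µM in the primary screen, cut at about 50% in these data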;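 note: plate controls were negative control wells for no effect and 2.5 mM tranylcypromine positive control for full effect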
Target sequence (P33261 whole entry, looked up): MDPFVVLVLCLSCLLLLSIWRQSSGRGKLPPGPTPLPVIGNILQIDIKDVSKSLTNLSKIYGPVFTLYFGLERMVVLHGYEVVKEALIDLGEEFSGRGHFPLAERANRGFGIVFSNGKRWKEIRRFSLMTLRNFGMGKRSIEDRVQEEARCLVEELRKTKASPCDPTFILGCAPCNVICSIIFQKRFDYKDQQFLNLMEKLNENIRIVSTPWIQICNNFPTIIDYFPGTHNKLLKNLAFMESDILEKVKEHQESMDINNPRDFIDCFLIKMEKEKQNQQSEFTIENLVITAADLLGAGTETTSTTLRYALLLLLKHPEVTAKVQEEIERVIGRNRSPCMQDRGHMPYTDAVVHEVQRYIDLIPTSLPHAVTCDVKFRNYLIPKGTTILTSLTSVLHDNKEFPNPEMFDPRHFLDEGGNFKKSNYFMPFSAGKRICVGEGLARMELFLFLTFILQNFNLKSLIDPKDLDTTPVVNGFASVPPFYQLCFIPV
CYP2C9 inh = inhibitors of human CYP2C9; P11712; CYP2C9 Supersomes, luciferin-H conversion, luminescence; inhibition, % at 5 µM; hit rate 20% among 96,000; AID 777;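 active = blocking of liver enzyme CYP2C9 beyond about 50% at 5 µM, limit read from the data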
CYP2C19 act = increases human CYP2C19 enzyme activity; P33261; activation factor at 5 µM; recombinant CYP2C19, luciferin-H EGE luminescence; hits give high values; 0 = fully inhibited enzyme, 1 = untreated enzyme; 96,000 tested, under 10 active; AID 1025;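 active = activation factor of at least 2 at 5 µM in the primary screen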;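 note: 0 = wells with 2.5 mM tranylcypromine and 1 = vehicle-only wells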
CYP2C9 act = CYP2C9 (human) activation | P11712 | recombinant CYP2C9, luciferin-H conversion, luminescence; hits give high values; factor 1 = untreated enzyme, 0 = blocked | activation factor at 5 µM | hit rate 1.4% among 96,000 | AID 1024;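 active = activation factor of 2 or more for CYP2C9 at a 5 µM dose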;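 note: 0 = sulfaphenazole-blocked wells and 1 = vehicle-only wells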
Active calls of the source: *.

COc1ccc(-c2nnc3n2N=C(C)CS3)cc1 was read as CYP2C19 inh 13, CYP2C9 inh 3, CYP2C19 act 0.9 and CYP2C9 act 1.
For Cc1nnc(SCCn2c(N3CCN(C)CC3)nc3c2c(=O)[nH]c(=O)n3C)s1 the results were CYP2C19 inh 0, CYP2C9 inh 10, CYP2C19 act 1 and CYP2C9 act 0.9.
Screening CN=c1scc(C)n1/N=C/c1ccc(O)cc1O returned CYP2C19 inh 13, CYP2C9 inh -33, CYP2C19 act 0.9 and CYP2C9 act 1.3.
Screening O=C(NC12CC3CC(CC(C3)C1)C2)N1CCC(O)CC1 returned CYP2C19 inh 1, CYP2C9 inh 4, CYP2C19 act 1 and CYP2C9 act 1.
Screening CN(c1ccccc1)S(=O)(=O)c1ccc(NC(=S)NC(=O)c2ccccc2)cc1 returned CYP2C19 inh 29, CYP2C9 inh 70*, CYP2C19 act 0.7 and CYP2C9 act 0.3.
`CCN(CC)c1ccc(NC(=O)Nc2ccc(C(C)=O)cc2)cc1` gave CYP2C19 inh 2, CYP2C9 inh 1, CYP2C19 act 1 and CYP2C9 act 1.
Screening CCOC(=O)c1c(NC(NC(C)=O)C(Cl)(Cl)Cl)sc(C(C)=O)c1C (stereo not given) returned CYP2C19 inh 38, CYP2C9 inh 54*, CYP2C19 act 0.6 and CYP2C9 act 0.5.
For COc1ccc(CNC(=O)CSc2nnc(Cn3nnc4ccccc43)n2C)cc1 the results were CYP2C19 inh 18, CYP2C9 inh 2, CYP2C19 act 0.8 and CYP2C9 act 1.
Cc1ccccc1NC(=S)NC(NC(=O)N(C)C)C(Cl)(Cl)Cl (stereo not given) was read as CYP2C19 inh 33, CYP2C9 inh 46, CYP2C19 act 0.7 and CYP2C9 act 0.5.
For COc1ccc(-n2c(Cn3c(=O)sc4ccccc43)nnc2SCC(=O)N2CCCCC2)cc1 the results were CYP2C19 inh 21, CYP2C9 inh 36, CYP2C19 act 0.8 and CYP2C9 act 0.6.
For c1ccc(OCc2nn3c(-c4cccnc4)nnc3s2)cc1 the results were CYP2C19 inh 32, CYP2C9 inh 16, CYP2C19 act 0.7 and CYP2C9 act 0.8.
For CNC(=O)CSCc1c(Cl)cccc1Cl the results were CYP2C19 inh 15, CYP2C9 inh -1, CYP2C19 act 0.9 and CYP2C9 act 1.
Screening Cc1c(C(=O)N2CCN(CCc3ccccc3)CC2)oc2ccccc12 returned CYP2C19 inh 73*, CYP2C9 inh -25, CYP2C19 act 0.3 and CYP2C9 act 1.3.
Screening COc1ccc(C(=O)c2sc(NC(C)C)nc2N)cc1OC returned CYP2C19 inh 86*, CYP2C9 inh 8, CYP2C19 act 0.1 and CYP2C9 act 0.9.
`CCOC(=O)C1CCN(C(=O)CN(c2cccc(OC)c2)S(=O)(=O)c2ccccc2)CC1` gave CYP2C19 inh 15, CYP2C9 inh 24, CYP2C19 act 0.9 and CYP2C9 act 0.8.
For O=C1c2ccccc2-c2cccc(NS(=O)(=O)c3ccc(C(F)(F)F)cc3)c21 the results were CYP2C19 inh 2, CYP2C9 inh 88*, CYP2C19 act 1 and CYP2C9 act 0.1.
O=C(CCn1c(=O)sc2ccccc21)NCc1ccccc1 was read as CYP2C19 inh 80*, CYP2C9 inh -90, CYP2C19 act 0.2 and CYP2C9 act 1.9.
CC(=O)c1c(OC(=O)c2ccco2)c2ccccc2n1C was read as CYP2C19 inh 62*, CYP2C9 inh 23, CYP2C19 act 0.4 and CYP2C9 act 0.8.
Screening COc1ccc(N2CSC3=C(C#N)C(c4cc(OC)ccc4OC)CC(=O)N3C2)c(OC)c1 (stereo not given) returned CYP2C19 inh 1, CYP2C9 inh 53*, CYP2C19 act 1 and CYP2C9 act 0.5.
Cc1ccc(C2=CC(c3cccs3)n3nnnc3N2)cc1 (stereo not given) was read as CYP2C19 inh 97*, CYP2C9 inh 82*, CYP2C19 act 0 and CYP2C9 act 0.2.
For COc1cc2c(cc1OC)CN(C(=O)c1ccccc1C(=O)O)CC2 the results were CYP2C19 inh -9, CYP2C9 inh -15, CYP2C19 act 1.1 and CYP2C9 act 1.1.
COc1cc(C(=O)Nc2sc3c(c2C#N)CCN(C(C)=O)C3)cc(OC)c1OC was read as CYP2C19 inh 1, CYP2C9 inh 42, CYP2C19 act 1 and CYP2C9 act 0.6.
For O=C(NCCNC(=O)C(F)(F)F)c1ccncc1 the results were CYP2C19 inh 14, CYP2C9 inh 13, CYP2C19 act 0.9 and CYP2C9 act 0.9.
CN(C)S(=O)(=O)c1cccc(CSc2cccc[n+]2[O-])c1 was read as CYP2C19 inh 4, CYP2C9 inh 6, CYP2C19 act 1 and CYP2C9 act 0.9.
For O=C(c1ccco1)N1CCN(CC(O)Cn2c3ccccc3c3ccccc32)CC1 (stereo not given) the results were CYP2C19 inh 83*, CYP2C9 inh 88*, CYP2C19 act 0.2 and CYP2C9 act 0.1.
For Cn1cnnc1SCC(=O)N1CCC(Cc2ccccc2)CC1 the results were CYP2C19 inh 77*, CYP2C9 inh 1, CYP2C19 act 0.2 and CYP2C9 act 1.
For COc1cccc(CN(C(=O)Cc2c[nH]c3ccccc23)C(C(=O)NC2CCCCC2)c2cccs2)c1 (stereo not given) the results were CYP2C19 inh 94*, CYP2C9 inh 98*, CYP2C19 act 0.1 and CYP2C9 act 0.
Cc1nc(NCCCO)c(C#N)c2c1COC(C)(C)C2 was read as CYP2C19 inh 10, CYP2C9 inh 5, CYP2C19 act 0.9 and CYP2C9 act 1.
`CCCc1ccc(S(=O)(=O)NCCc2ccncc2)cc1` gave CYP2C19 inh 99*, CYP2C9 inh 98*, CYP2C19 act 0 and CYP2C9 act 0.
`CC1CN(S(=O)(=O)c2ccccc2)CC(C)O1` (stereo not given) gave CYP2C19 inh 34, CYP2C9 inh 0, CYP2C19 act 0.7 and CYP2C9 act 1.
For COc1ccc(S(=O)(=O)N(C)c2ccc(C(=O)N3CCOCC3)cc2)cc1 the results were CYP2C19 inh 8, CYP2C9 inh 8, CYP2C19 act 0.9 and CYP2C9 act 0.9.
`O=C(Nc1ccc(F)cc1)C(c1ccccc1)N1CCN(C(=O)c2ccco2)CC1` (stereo not given) gave CYP2C19 inh 22, CYP2C9 inh 71*, CYP2C19 act 0.8 and CYP2C9 act 0.3.
Screening Cc1noc(C)c1COC(=O)CCN1c2ccccc2Sc2ccccc21 returned CYP2C19 inh 88*, CYP2C9 inh 98*, CYP2C19 act 0.1 and CYP2C9 act 0.
Screening CCOC(=O)CCCn1ncn2c(cc3occc32)c1=O returned CYP2C19 inh 13, CYP2C9 inh 5, CYP2C19 act 0.9 and CYP2C9 act 0.9.
`CC(C)(C)NC(=S)NCc1cccnc1` gave CYP2C19 inh 9, CYP2C9 inh 1, CYP2C19 act 0.9 and CYP2C9 act 1.
